Laboratory results from PubChem BioAssay (Tox21).
Where “and” joins values, the source holds several entries; their conditions need not be identical. Equal values may be shown once. Records with an inconclusive call do not appear. A call without a number means that no potency is given here. Calls of active or inactive are those of the source. Unless noted, calls follow the shape of the dose curve; as a rule, active = well fitted curve in the direction sought with a large enough effect in the repeat runs; inconclusive = weak or mixed curves; inactive = no such curve, though single readings can be large; an effect the other way counts as inactive or inconclusive.

Assays:
[1] = qHTS assay for small molecule agonists of the p53 signaling pathway - cell viability (AID 651633; calls by dose curve;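 also: p53RE-bla HCT reporter cells with a stable beta-lactamase p53 reporter; series mostly up to about 83 µM; nearly all actives have a fitted effect of over 30% in size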)
In short: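 p53RE-bla cells were treated with compound for 16 hours at 37 C. Cytotoxicity was then measured as CellTiter-Glo luminescence after 30 min at room temperature.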

[2] = qHTS assay for small molecules that induce genotoxicity in human embryonic kidney cells expressing luciferase-tagged ATAD5 - cell viability (AID 651634; calls by dose curve; also: nearly all actives have a fitted effect of over 25% in size; also: potency is read from the fitted curve at half-maximal effect)
In short: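 15.5 hr compound or vehicle exposure of HEK293T cells expressing luciferase-tagged ATAD5 at 37C; live-cell protease activity is read by fluorescence after 30 min of CellTiter-Fluor.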

[3] = qHTS assay to test for compound auto fluorescence at 590 nm (red) in HepG2 cells (AID 720674)
In short: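 Seeding: 2,000 HepG2 cells/well, MEM/10% FBS, overnight 37 C. Dosing: compound vs DMSO. Incubation: 1 hr, 37 C, 5% CO2. Read: fluorescence 540 ex/590 em, Rose Bengal sodium as red reference.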

[4] = qHTS assay to test for compound auto fluorescence at 535 nm (green) in HepG2 cells (AID 720675)
[5] = qHTS assay to test for compound auto fluorescence at 460 nm (blue) in HEK293 cells (AID 720678)
In short: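 Cells were seeded and left to adhere for 4-5 hr at 37C. Compounds were then pin-transferred. After an overnight incubation at 37C under 5% CO2, intrinsic fluorescence at 405/460 nm was measured and referenced to triamterene.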

[6] = qHTS assay to test for compound auto fluorescence at 590 nm (red) in HEK293 cells (AID 720679)
In short: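 Each well held 2,000 HEK293 cells in medium containing 10% dialyzed FBS. Following 4-5 hr attachment at 37C, 23 nL test compound or DMSO was added; plates sat overnight, and red fluorescence (540/590nm) was recorded.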

[7] = qHTS assay to test for compound auto fluorescence at 535 nm (green) in HEK293 cells (AID 720680)
[8] = qHTS assay to test for compound auto fluorescence at 460 nm (blue) in HEK293 cell free culture (AID 720681)
In short: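 Compounds were added to cell-free DMEM with 10% FBS and fluorescence read directly. The blue channel used 405 nm excitation and 460 nm emission, with triamterene as the reference fluorophore.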

[9] = qHTS assay to test for compound auto fluorescence at 535 nm (green) in HEK293 cell free culture (AID 720682)
In short: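 Fluorescein serves as the green reference fluorophore; each compound's intrinsic emission at 535 nm (excitation 485 nm) is reported as an equivalent amount of that dye, measured in serum-containing DMEM without cells.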

[10] = qHTS assay to test for compound auto fluorescence at 590 nm (red) in HEK293 cell free culture (AID 720683)
In short: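 Cell-free wells of DMEM with 10% FBS received compound, and intrinsic fluorescence was read at excitation/emission 540/590 nm. Values expressed as equivalence to Rose Bengal sodium.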

[11] = qHTS assay to test for compound auto fluorescence at 590 nm (red) in HepG2 cell free culture (AID 720684)
In short: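 Rose Bengal sodium served as the reference for red signal. Test compounds were dispensed into serum-containing MEM (10% FBS) without cells, and plates were read at 540/590 nm.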

[12] = qHTS assay to test for compound auto fluorescence at 460 nm (blue) in HepG2 cell free culture (AID 720685)
In short: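 Cell-free plates of MEM plus 10% FBS received 23 nL compound or DMSO vehicle; blue-channel (405/460 nm) intensity scored against triamterene as reference fluorophore.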

[13] = qHTS assay to test for compound auto fluorescence at 535 nm (green) in HepG2 cell free culture (AID 720686)
[14] = qHTS assay to test for compound auto fluorescence at 460 nm (blue) in HepG2 cells (AID 720687)
In short: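 HepG2 cells in MEM with 10% FBS, attached overnight at 37 C, were exposed to compound or DMSO for 1 hr at 37 C, 5% CO2. Blue fluorescence was read at 405/460 nm, with triamterene as reference fluorophore.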

[15] = qHTS assay for small molecule disruptors of the mitochondrial membrane potential - cell viability (AID 720634; calls by dose curve; also: nearly all actives have a fitted effect of over 20% in size; also: potency is read from the fitted curve at half-maximal effect)
In short: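 In this qHTS format, HepG2 cells plated overnight were pinned with compound, incubated 1 hr, and assayed for ATP luminescence with CellTiter-Glo after m-MPI dye addition.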

[16] = qHTS assay for small molecule disruptors of the mitochondrial membrane potential (AID 720635); also: potency is read from the fitted curve at half-maximal effect
In short: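 HepG2 cells exposed to compound 1 hr at 37C, then Mito-MPS dye 30 min. Ratio read of aggregate (540/590 nm) versus monomer (490/535 nm) fluorescence.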

[17] = molecular target: Glucocorticoid receptor (Homo sapiens) (UniProt P04150); experiment: qHTS assay to identify small molecule agonists of the glucocorticoid receptor (GR) signaling pathway (AID 720691; active = well fitted activation curve with a large enough effect in the signal ratio in the repeat runs, not every such curve was filed as active; the % refers to the signal ratio; also: potency is read from the fitted curve at half-maximal effect)
Chain of Glucocorticoid receptor (Homo sapiens) (P04150 whole entry, looked up): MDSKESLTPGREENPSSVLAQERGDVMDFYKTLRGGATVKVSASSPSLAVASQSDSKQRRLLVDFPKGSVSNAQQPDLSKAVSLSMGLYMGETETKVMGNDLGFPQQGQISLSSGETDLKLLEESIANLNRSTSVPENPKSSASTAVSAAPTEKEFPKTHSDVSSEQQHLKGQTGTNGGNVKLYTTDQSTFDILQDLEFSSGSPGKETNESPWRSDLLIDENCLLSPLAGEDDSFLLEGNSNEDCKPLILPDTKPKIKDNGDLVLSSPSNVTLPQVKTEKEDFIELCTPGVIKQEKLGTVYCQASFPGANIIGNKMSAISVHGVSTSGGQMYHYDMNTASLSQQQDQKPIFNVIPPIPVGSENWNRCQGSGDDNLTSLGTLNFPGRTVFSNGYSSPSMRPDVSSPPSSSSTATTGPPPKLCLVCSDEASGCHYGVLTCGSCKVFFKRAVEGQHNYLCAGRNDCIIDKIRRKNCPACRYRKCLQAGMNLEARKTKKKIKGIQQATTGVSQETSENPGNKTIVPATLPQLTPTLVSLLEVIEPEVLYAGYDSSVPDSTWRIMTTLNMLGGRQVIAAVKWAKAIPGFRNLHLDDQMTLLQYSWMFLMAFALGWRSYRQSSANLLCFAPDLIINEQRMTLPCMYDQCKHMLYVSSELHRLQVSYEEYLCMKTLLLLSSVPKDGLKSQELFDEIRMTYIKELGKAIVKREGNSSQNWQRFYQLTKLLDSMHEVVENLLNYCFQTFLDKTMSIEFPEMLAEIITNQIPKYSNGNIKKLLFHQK
In short: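 Measures GR pathway activation through a GRE-beta-lactamase reporter stably integrated in HeLa cells, with 18 h compound treatment at 37 C and fluorescence detection using a FRET substrate.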

[18] = molecular target: Glucocorticoid receptor (Homo sapiens) (UniProt P04150); experiment: qHTS assay to identify small molecule antagonists of the glucocorticoid receptor (GR) signaling pathway (AID 720692; active = well fitted inhibition curve with a large enough effect in the signal ratio in the repeat runs, not every such curve was filed as active; the % refers to the signal ratio; also: potency is read from the fitted curve at half-maximal effect)
In short: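 Tox21 10K library screened in concentration-response for blockade of dexamethasone (5 nM final)-induced GRE-bla reporter activity in HeLa cells; 18 h treatment, fluorescence read.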

SMILES | Potency [1] | Potency [2] | outcome [3] | outcome [4] | outcome [5] | outcome [6] | outcome [7] | outcome [8] | outcome [9] | outcome [10] | outcome [11] | outcome [12] | outcome [13] | outcome [14] | Potency [15] | Potency [16] | Potency [17] | Potency [18]
CN(C)C=O | inactive | inactive | inactive | inactive | inactive | inactive | inactive | inactive | inactive | inactive | inactive | inactive | inactive | inactive |  |  |  | 
CCCCCCCCCCCCCC(=O)OC(C)C | inactive | inactive | inactive | inactive | inactive | inactive | inactive | inactive | inactive | inactive | inactive | inactive | inactive | inactive | inactive | inactive | inactive | inactive
C[C@]12C[C@H](O)[C@H]3[C@@H](CCC4=CC(=O)CC[C@@]43C)[C@@H]1CC[C@@H]2C(=O)CO | inactive | inactive | inactive | inactive | inactive | inactive | inactive | inactive | inactive | inactive | inactive | inactive | inactive | inactive | inactive | inactive | 169 nM (active) and 69.3 nM (active) and 123 nM (active) | 674 nM (active) and 390 nM (active)
Oc1cccc(O)c1 | inactive | inactive | inactive | inactive | inactive | inactive | inactive | inactive | inactive | inactive | inactive | inactive | inactive | inactive | inactive | inactive | inactive | inactive
O=c1c(-c2ccc(O)cc2)coc2cc(O)cc(O)c12 | inactive |  | inactive | inactive | inactive | inactive | inactive | inactive | inactive | inactive | inactive | inactive | inactive | inactive | inactive | 5.96 µM (active) and 1.07 µM (active) and 8.63 µM (active) | inactive | 
CO[C@H]1C=CO[C@@]2(C)Oc3c(C)c(O)c4c(O)c(c(/C=N/N5CCN(C)CC5)c(O)c4c3C2=O)NC(=O)/C(C)=C\C=C[C@H](C)[C@H](O)[C@@H](C)[C@@H](O)[C@@H](C)[C@H](OC(C)=O)[C@@H]1C | inactive | 23.7 µM (active) and 48.8 µM (active) and 39 µM (active) | inactive | inactive | inactive | inactive | inactive | inactive | inactive | inactive | inactive | inactive | inactive | inactive | inactive | 10.6 µM (active) and 24.5 µM (active) and 11 µM (active) |  | 
CCOC(=O)C(C)(C)Oc1ccc(Cl)cc1 | inactive | inactive | inactive | inactive | inactive | inactive | inactive | inactive | inactive | inactive |  | inactive | inactive | inactive | inactive | inactive | inactive | inactive
NCCNc1cccc2ccccc12 | inactive | inactive | inactive | inactive | inactive | inactive | inactive | inactive | inactive | inactive |  | inactive | inactive | inactive | inactive |  | inactive | inactive
COC1=CC(=O)C[C@@H](C)[C@]12Oc1c(Cl)c(OC)cc(OC)c1C2=O |  | inactive | inactive | inactive | inactive | inactive | inactive | inactive | inactive | inactive | inactive | inactive | inactive | inactive | inactive | inactive | inactive | inactive
Cc1cccc2ccccc12 | inactive | inactive | inactive | inactive | inactive | inactive | inactive | inactive | inactive | inactive | inactive | inactive | inactive | inactive | inactive | inactive |  | 
O=C(O)Cc1cccc2ccccc12 | inactive | inactive | inactive | inactive | inactive | inactive | inactive | inactive | inactive | inactive |  | inactive | inactive | inactive | inactive |  |  | 
COc1ccc(O)cc1 | inactive | inactive | inactive | inactive | inactive | inactive | inactive | inactive | inactive | inactive | inactive | inactive | inactive | inactive | inactive | inactive | inactive | inactive
Cc1ccc(O)c(-n2nc3ccccc3n2)c1 | inactive | inactive | inactive | inactive | inactive | inactive | inactive | inactive | inactive | inactive |  | inactive | inactive | inactive | 30.6 µM (active) | 21.1 µM (active) and 60.6 µM (active) and 30.6 µM (active) | inactive | inactive
CCCCC/C(C=O)=C\c1ccccc1 | inactive | inactive | inactive | inactive | inactive | inactive | inactive | inactive | inactive | inactive |  | inactive | inactive | inactive | inactive | inactive | inactive | inactive
